# VP16 counter: inhibits Gal4-VP16 luciferase reporter, ROR gamma counter-screen. Potency, µM (highest dose often 53.6 µM), for the others: at the top dose activity, negative = inhibition, actives largely listed as inhibitors. AID 2546. Drosophila S2 Gal4-VP16 UAS-luciferase, luminescence, 20 h. 310,000 compounds, 3.5% hits;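 further: Gal4-VP16 expression switched on by copper sulfate through the metallothionein promoter; nearly all actives have a fitted effect of over 50% in size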
# PLK1 PBD block: PLK1 (human) polo-box domain binding inhibition | P53350 | Plk1 PBD binding of FITC phosphopeptide, fluorescence polarization | Potency, µM, without a hit: max response, negative = inhibition, most hits filed as inhibitors | 360,000 compounds, 2.8% hits | AID 720504; further: series mostly up to about 57 µM; nearly all actives have a fitted effect of over 65% in size
# RORg inh: inhibitors of mouse ROR gamma transcriptional activity; 310,000 compounds, 5.4% hits; Potency, µM (top dose mostly 53.6 µM), for inactives: at the top dose activity change, negative = inhibition, actives largely listed as inhibitors; Drosophila S2 Gal4-RORgamma UAS-luciferase reporter, 20 h; AID 2551; further: nearly all actives have a fitted effect of over 60% in size
# Target sequence (P51450 whole entry, looked up, the tested form may be a part): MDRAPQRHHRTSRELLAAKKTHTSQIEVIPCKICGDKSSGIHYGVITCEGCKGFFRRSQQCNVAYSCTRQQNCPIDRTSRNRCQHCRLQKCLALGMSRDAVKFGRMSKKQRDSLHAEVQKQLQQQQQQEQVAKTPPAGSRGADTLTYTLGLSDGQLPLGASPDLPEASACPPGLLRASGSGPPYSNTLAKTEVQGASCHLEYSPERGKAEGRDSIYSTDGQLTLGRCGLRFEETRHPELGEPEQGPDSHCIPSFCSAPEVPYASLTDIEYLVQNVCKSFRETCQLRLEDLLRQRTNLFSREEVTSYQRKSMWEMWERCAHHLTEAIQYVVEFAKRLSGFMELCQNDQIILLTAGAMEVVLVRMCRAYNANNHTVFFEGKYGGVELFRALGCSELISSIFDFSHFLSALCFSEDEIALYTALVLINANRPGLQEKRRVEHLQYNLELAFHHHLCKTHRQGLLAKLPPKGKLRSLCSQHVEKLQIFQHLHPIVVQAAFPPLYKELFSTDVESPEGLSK
#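 Compounds are pin-transferred onto Drosophila Schneider cells expressing a copper-inducible Gal4–ROR gamma transactivation domain fusion. After 1 hr, copper sulfate is added to 700 uM final; luciferase is read 20 hr later.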
# ALDH1A1 block: ALDH1A1 (human) enzyme inhibition; Purified ALDH1A1, NADH fluorescence, propionaldehyde substrate; Potency, µM (series often up to 75.3 µM), inactives show at the top dose activity, negative = inhibition, hits mostly inhibitors; 220,000 compounds, 7.3% hits; P00352; active means well fitted inhibition curve with a large enough effect, not every such curve was filed as active; inconclusive means small, poorly fitted or top-dose-only effect, or another doubt; inactive means no such curve, though single readings can be large or run the other way;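 further: plate controls were no enzyme wells and a reference inhibitor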
# Sfp PPTase inh: Sfp phosphopantetheinyl transferase inhibition. Q9F4F7. Biochemical Sfp PPTase activity, qHTS. Potency, µM, for the others: largest response in the series, negative = inhibition, hits mostly inhibitors. 310,000 compounds, 3.5% hits. AID 1490;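 further: the enzyme is Sfp with the accession as filed and its product quenches rhodamine fluorescence; 0% = enzyme reaction without inhibitor and -100% = no enzyme wells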
#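 Sfp 15 nM + cpd, 15 min RT; start w/ rhodamine-CoA 5 uM, BHQ-2-YbbR 12.5 uM (final); 50 mM Hepes pH 7.6, 10 mM MgCl2, 0.01% NP-40, 0.01% BSA; read 525/598 nm at 0 and 30 min.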
# * = called active by the depositor; ? = inconclusive; nt = no result given; [ ] = another dose, or the depositor's remark. Rows were chosen to be rich in hits. Some 12% of all compounds tested hit in one or more screens of this group. Unless noted, the call rests on the fitted dose curve; in most records, active means well fitted curve in the direction sought with a large enough effect; inconclusive means small, poorly fitted or top-dose-only effect, or another doubt; inactive means no such curve, though single readings can be large; an effect the other way counts as inactive or inconclusive. Unless noted, on the % scale 0 is the no-effect control and ±100 the full control effect; potency means the concentration at half of the fitted maximal effect.
SMILES,VP16 counter,PLK1 PBD block,RORg inh,ALDH1A1 block,Sfp PPTase inh
CCOC(=O)N1CCC(N(CCN(C)C)C(=S)Nc2ccc(Oc3ccccc3)cc2)CC1,-16%,?,11µM*,?,-28%
Cc1ccsc1/C=N/n1c(-c2ccncc2)n[nH]c1=S,?,?,?,-6%,-4%
Cc1ccc(-c2csc(NC(=O)c3cccc(N4C(=O)CCC4=O)c3)n2)o1,?,-7%,?,3.5µM*,20µM*
Clc1ccc(-c2ccn[nH]2)cc1,-17%,-8%,-33%,-5%,-16%
Cc1cc(OCC(=O)N2CCN(c3ccccn3)CC2)cc(C)c1Br,2%,-10%,-3%,nt,-15%
Cc1sc2ncnc(NCC3COc4ccccc4O3)c2c1C (centres undefined),1µM*,-11%,?,-2%,-15%
Cc1ccc2nc(/C=C/c3cccc(F)c3)ccc2c1,-18%,0%,10µM*,?,2%
CN1C(=O)/C(=C/c2cc(C(C)(C)C)c(O)c(C(C)(C)C)c2)NC1=S,?,0%,7.1µM*,?,14%
CCOC(=O)[C@]12CCCC=C1N(CCc1ccc(OC)c(OC)c1)C(=O)[C@H](CC(=O)NCc1ccc(C)o1)C2,nt,-4%,nt,nt,nt
Nc1nc(C2C(=O)CCCC2=O)cs1,1%,-4%,-29%,-15%,56µM*
COc1ccc(NC(=O)NC2CCCCC2C)cc1 (centres undefined),26%,-10%,18%,6%,19%
C=CCn1c(C)cc(C2=NNC(=NCc3ccccc3)SC2)c1C,-5%[10 µM],-10%,23%,?,-5%
O=C(O)CN1C(=O)/C(=C\c2cccc(OCc3ccccc3)c2)SC1=S,3%,24µM*,-6%,nt,6%
CCN1CCN(C(=O)c2ccc3c(c2)S(=O)(=O)c2ccccc2C3=O)CC1,-10%,9%,9%,7.9µM*,6%
CCn1c(=O)cc(OCC(=O)Nc2ccc(OC)c(OC)c2)c2ccccc21,2%,-3%,-10%,16µM*,13%
CCN(CC(=O)Nc1cc(OC)ccc1OC)Cc1nc2ccccc2c(=O)[nH]1,-7%,-2%,20µM*,2%,-46%
CC1=C(C(=O)N2CCCCCC2)CC(CC(=O)NCCCN(C)C)C(=O)N1Cc1ccc(F)cc1 (centres undefined),nt,0%,nt,nt,nt
COc1ccc(S(=O)(=O)CCC(=O)N2c3ccccc3CC2C)cc1 (centres undefined),25%,-15%,16%,-8%,7%
Brc1cc2c(cc1C1Nc3ccccc3C3C=CCC31)OCO2 (centres undefined),0%,-5%,-7%,4%,-7%
Cc1ccc(-c2cc(C(F)F)n3ncc(C(=O)N4CCCc5ccccc54)c3n2)cc1,-4%,1%,-6%,-1%,1%
N#C/C(=C\C=C\c1ccccc1)c1nc(-c2ccc3c(c2)OCO3)cs1,-9%,?,-8%,2%,4%
O=C(NC1CCCCC1)N1CCNCC1,12%,-7%,7.9µM*,nt,22%
COc1cc(NC(=O)CN2C(=O)c3ccccc3S2(=O)=O)cc(OC)c1,nt,-1%,nt,nt,nt
CC1CCC2C(=O)N3C(CCC(C)C3c3ccc(-c4ccco4)cc3)C(=O)N2C1c1ccc(-c2ccco2)cc1 (centres undefined),5%[10 µM],nt,4%[10 µM],3.2µM*,?
O=C(NC(=S)Nc1ccc(Cl)cc1)c1cncc(Br)c1,nt,-9%,nt,nt,nt
SMILES,VP16 counter,PLK1 PBD block,RORg inh,ALDH1A1 block,Sfp PPTase inh
CCOC(=O)C1=NN(C(=O)c2ccccc2)C(O)(c2ccc(C)cc2)C1 (centres undefined),28µM*,-20%,10µM*,-8%,1%
COc1cc2c3c(n(C)c(=O)c2cc1OC)-c1cc2c(cc1C3=O)OCO2,nt,-3%,nt,nt,nt
Cc1[nH]n(-c2ccccc2)c(=O)c1/C=N/N1CCOCC1,-10%,-10%,-7%,nt,0%
CCOC(=O)c1sc(NC(=O)C(C)C)c(C#N)c1C,1%,3µM*,-3%,5%,12%
CN(C(=O)CSCC(=O)Nc1ccc(Cl)cc1)C1CCCCC1,nt,0%,nt,nt,nt
Cc1nn(CCC(=O)NNC(=S)Nc2cccc(Cl)c2)c(C)c1[N+](=O)[O-],4%,?,-3%,?,-7%
Cc1csc(SCC(=O)Nc2ccc(S(=O)(=O)N3CCCC3)cc2)n1,-6%,-8%,35%,14µM*,-4%
Cc1cc(=O)oc2cc(Oc3ncccc3[N+](=O)[O-])ccc12,6%,-5%,9%,?,-5%
O=c1cc(CN2CCN(Cc3ccccc3)CC2)c2ccc(O)c(O)c2o1,-3%,-7%,-1%,nt,79µM*
CCOc1ccccc1C1CC(=O)Nc2cc(OC)c(OC)cc21 (centres undefined),-2%,3%,29%,nt,11%
O=C(CS(=O)(=O)Cc1ccccc1)N1CCN(c2cccc(C(F)(F)F)c2)CC1,3%,30µM*,14%,-3%,7%
O=C(c1csnn1)N1CCC[C@@]2(CCN(c3ccccn3)C2)C1,-16%,nt,-1%,0%,2%
COc1cccc(NC=C2C(=O)OC3(CCCCC3)OC2=O)c1,-1%,-2%,4%,1.6µM*,9%
CC(C)NC(=O)NC(=O)COc1ncnc2sccc12,-7%,27µM*,6%,0%,-12%
CCn1ccnc1CN(C)Cc1cn(-c2ccccc2)nc1-c1ccc(OC)cc1F,?,-9%,3.5µM*,0%,8%
O=C(NNC(=S)Nc1ccccc1C(F)(F)F)C1CC1,6%,-10%,20µM*,nt,3%
C=CCn1c(C)c(C(C)=O)c(N2CCN(C(c3ccccc3)c3ccccc3)CC2)nc1=S,?,-5%,18µM*,-2%,2%
COc1cc(Cl)ccc1OCc1cc(C(=O)NCC(C)c2ccccc2)no1 (centres undefined),?,-8%,15%,nt,9%
CCOC(=O)[C@]12CCCC=C1N(Cc1cccc3ccccc13)C(=O)[C@H](CC(=O)N1CCCCC1)C2,nt,-19%,nt,nt,nt
CN(C)CCNC(=O)c1ccc(-n2c(=O)c(=O)[nH]c3ccccc32)cc1,nt,nt,nt,15%,nt
CCOC(=O)C1=CCN(S(=O)(=O)c2ccccc2Cl)C1c1cccc(Br)c1 (centres undefined),nt,-2%,nt,nt,nt
Cc1cc(C)cc(OCC(=O)N/N=C/c2ccc([N+](=O)[O-])o2)c1,?,-8%,8.9µM*,0%,-11%
c1ccc(Nc2nc(-c3cccs3)cs2)nc1,?,-13%,?,-8%,-6%

# Screens from PubChem BioAssay.
